# PubChem BioAssay
# Active and inactive are the calls of the source.
# Experiments:
# [1] = test system: PRMT1 (protein arginine N-methyltransferase 1); assay: small molecules binding arginine methyltransferase PRMT1 – biochemical, small-molecule microarray, 635 nm fluorescence, primary screen (AID 1088); conditions: higher = more signal;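 note: binding of Prmt1 protein to compounds spotted on small-molecule microarray slides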
# [2] = growth effects on S. cerevisiae YJM789 – YJM789 clinical isolate, OD600, 24 h, basal, primary screen (AID 1089); conditions: higher = more signal, called active from +8 up or from −8 down;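 note: growth of clinical yeast isolate S. cerevisiae YJM 789 seeded 1000 cells per well; test concentration not given here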
# [3] = S. pombe growth modifiers, basal conditions – strain 972, OD600, 24 h, no modulator, primary screen (AID 1090);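 note: basal condition with compound alone and no growth modifier present; test concentration not given here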; conditions: S. pombe 972 growth, higher = more signal, called active from +8 up or from −8 down
# [4] = budding yeast growth modifiers under rapamycin – strain BY4716, OD600, 96 h, primary screen (AID 1091); note: test concentration not given here; conditions: S. cerevisiae BY4716 + rapamycin, higher = more signal, called active from +8 up or from −8 down
# [5] = target: Torsin-1A-interacting protein 2 (Homo sapiens) (UniProt Q8NFQ8); assay: small molecules binding lysate-expressed LULL1 – cell lysate, human LULL1 lysate, 635/667 nm fluorescence, primary screen (AID 1092); conditions: small-molecule microarray, hLULL1 lysate binding, 635 nm fluorescence; higher = more signal;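 note: probe is lysate of COS7 cells overexpressing human LULL1; score merges per-feature 667 nm fluorescence with signal-to-noise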
# Torsin-1A-interacting protein 2 (Homo sapiens), sequence (Q8NFQ8 whole entry, looked up): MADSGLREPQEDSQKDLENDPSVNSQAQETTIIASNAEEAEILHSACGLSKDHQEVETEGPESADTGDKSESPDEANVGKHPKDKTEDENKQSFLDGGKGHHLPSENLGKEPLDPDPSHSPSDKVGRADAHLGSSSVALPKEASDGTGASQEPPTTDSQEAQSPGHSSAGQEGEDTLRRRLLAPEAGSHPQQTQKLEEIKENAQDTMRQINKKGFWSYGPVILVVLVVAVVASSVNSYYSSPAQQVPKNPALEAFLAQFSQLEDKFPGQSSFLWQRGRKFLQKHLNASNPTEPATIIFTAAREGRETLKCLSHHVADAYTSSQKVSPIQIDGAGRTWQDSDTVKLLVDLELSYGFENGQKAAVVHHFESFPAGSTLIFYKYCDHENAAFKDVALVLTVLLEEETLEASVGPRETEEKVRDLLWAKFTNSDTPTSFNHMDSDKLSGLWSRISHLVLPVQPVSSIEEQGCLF
# [6] = optical density change of DRC41 E. coli – strain DRC41, OD650, 24 h, E. coli filamentation project, primary screen (AID 1093);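 note: MC1000 strain lacking acrAB efflux and sulA so SOS filamentation is blocked; test concentration not given here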; conditions: E. coli DRC41 growth, higher = more signal, called active from +8 up or from −8 down
# [7] = probe aLefty2 binding to arrayed compounds – biochemical, biotinylated probe, 635/667 nm fluorescence, primary screen (AID 1094); conditions: small-molecule microarray, higher = more signal;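 note: score merges spot fluorescence near 667 nm with spot signal-to-noise ratio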
# [8] = test system: Noggin (protein binding on small-molecule microarray); assay: small molecules binding Noggin protein – biochemical, 635/667 nm fluorescence, primary screen (AID 1095); conditions: 635 nm fluorescence, higher = more signal;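 note: score merges 667 nm feature fluorescence with signal to noise over triplicate slides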
# [9] = target: Neurogenic locus notch homolog protein 3 (Homo sapiens) (UniProt Q9UM47); assay: small molecules binding NOTCH3 protein – biochemical, 635/667 nm fluorescence, primary screen (AID 1096); conditions: small-molecule microarray, 635 nm fluorescence, higher = more signal
# Neurogenic locus notch homolog protein 3 (Homo sapiens), sequence (Q9UM47 whole entry, looked up): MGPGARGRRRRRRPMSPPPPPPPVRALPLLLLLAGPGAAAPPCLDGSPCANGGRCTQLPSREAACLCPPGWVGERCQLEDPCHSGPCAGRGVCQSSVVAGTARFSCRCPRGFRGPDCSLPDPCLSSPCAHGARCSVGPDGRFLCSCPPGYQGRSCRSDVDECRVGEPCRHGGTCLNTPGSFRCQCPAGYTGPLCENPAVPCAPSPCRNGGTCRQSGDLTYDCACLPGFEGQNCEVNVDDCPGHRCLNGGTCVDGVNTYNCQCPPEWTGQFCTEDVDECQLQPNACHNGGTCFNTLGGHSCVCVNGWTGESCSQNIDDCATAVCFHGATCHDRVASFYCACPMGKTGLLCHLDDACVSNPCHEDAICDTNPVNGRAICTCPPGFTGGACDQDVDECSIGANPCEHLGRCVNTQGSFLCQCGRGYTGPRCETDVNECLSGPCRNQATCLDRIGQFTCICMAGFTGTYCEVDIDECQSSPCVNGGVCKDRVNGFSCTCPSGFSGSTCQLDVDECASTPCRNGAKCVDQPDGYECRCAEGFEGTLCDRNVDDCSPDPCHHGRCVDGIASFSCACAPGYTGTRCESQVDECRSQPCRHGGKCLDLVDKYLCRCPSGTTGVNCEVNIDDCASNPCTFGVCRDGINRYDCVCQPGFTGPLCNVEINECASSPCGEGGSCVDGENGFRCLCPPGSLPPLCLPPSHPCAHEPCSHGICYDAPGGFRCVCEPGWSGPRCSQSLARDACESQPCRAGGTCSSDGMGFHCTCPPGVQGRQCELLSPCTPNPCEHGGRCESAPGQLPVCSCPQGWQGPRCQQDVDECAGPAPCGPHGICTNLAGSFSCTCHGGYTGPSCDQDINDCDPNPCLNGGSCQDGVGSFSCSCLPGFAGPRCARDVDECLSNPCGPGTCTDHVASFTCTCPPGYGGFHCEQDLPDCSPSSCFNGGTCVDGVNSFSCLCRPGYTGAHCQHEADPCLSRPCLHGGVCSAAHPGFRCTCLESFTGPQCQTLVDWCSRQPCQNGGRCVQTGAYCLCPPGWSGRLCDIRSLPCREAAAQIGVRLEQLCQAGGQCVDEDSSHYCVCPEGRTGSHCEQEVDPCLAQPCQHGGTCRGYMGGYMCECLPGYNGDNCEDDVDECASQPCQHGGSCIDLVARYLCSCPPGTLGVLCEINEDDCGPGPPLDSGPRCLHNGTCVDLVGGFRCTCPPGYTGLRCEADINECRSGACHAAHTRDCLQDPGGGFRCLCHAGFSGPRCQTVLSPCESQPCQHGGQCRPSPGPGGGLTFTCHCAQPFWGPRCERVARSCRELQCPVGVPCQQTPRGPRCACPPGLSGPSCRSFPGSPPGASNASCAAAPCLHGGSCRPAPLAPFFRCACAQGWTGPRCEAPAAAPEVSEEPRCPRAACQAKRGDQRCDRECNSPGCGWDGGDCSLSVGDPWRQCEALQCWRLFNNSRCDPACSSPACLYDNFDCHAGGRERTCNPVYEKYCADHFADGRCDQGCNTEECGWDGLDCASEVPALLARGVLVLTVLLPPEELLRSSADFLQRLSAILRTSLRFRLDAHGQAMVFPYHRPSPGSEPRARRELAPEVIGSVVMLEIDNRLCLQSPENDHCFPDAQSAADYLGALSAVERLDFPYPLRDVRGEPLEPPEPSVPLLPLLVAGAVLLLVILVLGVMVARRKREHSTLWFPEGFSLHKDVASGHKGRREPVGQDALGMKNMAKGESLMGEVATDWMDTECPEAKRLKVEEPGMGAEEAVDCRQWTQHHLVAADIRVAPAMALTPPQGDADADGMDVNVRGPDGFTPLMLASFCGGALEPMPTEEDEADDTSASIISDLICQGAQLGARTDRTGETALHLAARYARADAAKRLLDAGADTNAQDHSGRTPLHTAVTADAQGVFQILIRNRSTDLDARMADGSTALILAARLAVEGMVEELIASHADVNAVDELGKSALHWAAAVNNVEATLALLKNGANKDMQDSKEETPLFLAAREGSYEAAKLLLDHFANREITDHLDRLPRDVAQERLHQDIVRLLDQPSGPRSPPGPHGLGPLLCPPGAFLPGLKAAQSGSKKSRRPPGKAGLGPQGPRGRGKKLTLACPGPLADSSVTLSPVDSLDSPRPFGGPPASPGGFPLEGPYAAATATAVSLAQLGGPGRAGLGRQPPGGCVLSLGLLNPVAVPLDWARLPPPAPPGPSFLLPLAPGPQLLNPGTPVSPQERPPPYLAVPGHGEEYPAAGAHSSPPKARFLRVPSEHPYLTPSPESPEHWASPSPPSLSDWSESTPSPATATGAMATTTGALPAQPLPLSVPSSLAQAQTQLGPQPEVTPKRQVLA
# [10] = probe aEGFR binding to arrayed compounds – biochemical, biotinylated probe, 635/667 nm fluorescence, primary screen (AID 1097); conditions: small-molecule microarray, higher = more signal;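 note: probe is a biotinylated anti-EGFR antibody binding compounds printed on slides; score combines fluorescence near 667 nm and signal to noise of each spot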
# [11] = test system: Plasmodium falciparum Sir2 (PF13_0152, Sir2A); assay: Plasmodium falciparum Sir2A binding compounds – biochemical, small-molecule microarray, 635 nm fluorescence, primary screen (AID 1098); conditions: fluorescence 635 nm, higher = more signal;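 note: score merges spot fluorescence intensity with its signal-to-noise ratio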
# [12] = probe aDKK1 binding to arrayed compounds – biochemical, biotinylated probe, 635/667 nm fluorescence, primary screen (AID 1099); conditions: small-molecule microarray, higher = more signal;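 note: score merges 667nm spot fluorescence with signal to noise across triplicate slides; reference of the scale not given here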
# [13] = probe aCHRDL2 binding to arrayed compounds – biochemical, biotinylated probe, 635/667 nm fluorescence, primary screen (AID 1100); conditions: small-molecule microarray, higher = more signal
# [14] = change in splice reporter luminescence, either direction, cell-based, HEK293, spliceosome inhibition project, primary screen (AID 1101); conditions: HEK293 splicing luciferase reporter, 24 h, higher = more signal, called active from +8 up or from −8 down;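 note: HEK293 cells carrying a splicing-competent luciferase reporter gene; test concentration not given here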
# [15] = target: Fibroblast growth factor 10 (Homo sapiens) (UniProt O15520); assay: compounds binding fibroblast growth factor 10 – biochemical, small-molecule microarray, 635 nm fluorescence, primary screen (AID 1102); conditions: FGF10 binding, fluorescence 635 nm, higher = more signal
# Fibroblast growth factor 10 (Homo sapiens), sequence (O15520 whole entry, looked up): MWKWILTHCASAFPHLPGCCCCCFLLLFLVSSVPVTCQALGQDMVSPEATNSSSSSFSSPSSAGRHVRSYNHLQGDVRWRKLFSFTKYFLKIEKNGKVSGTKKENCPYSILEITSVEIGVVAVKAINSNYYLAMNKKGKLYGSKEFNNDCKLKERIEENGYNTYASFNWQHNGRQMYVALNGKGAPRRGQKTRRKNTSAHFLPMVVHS
# [16] = test system: glycogen synthase kinase-3 (GSK3A per assay name; protocol says GSK3B); assay: compounds binding glycogen synthase kinase-3 – biochemical, small-molecule microarray, 635 nm fluorescence, GSK3A, primary screen (AID 1103); conditions: fluorescence 635 nm, higher = more signal; note: the record names both GSK3A and GSK3B
# [17] = target: Epidermal growth factor receptor (Homo sapiens) (UniProt P00533); assay: compounds binding epidermal growth factor receptor – biochemical, small-molecule microarray, 635 nm fluorescence, primary screen (AID 1104); conditions: EGFR binding, higher = more signal;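 note: score merges 667 nm emission intensity with spot signal to noise over triplicate slides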
# Epidermal growth factor receptor (Homo sapiens), sequence (P00533 whole entry, looked up): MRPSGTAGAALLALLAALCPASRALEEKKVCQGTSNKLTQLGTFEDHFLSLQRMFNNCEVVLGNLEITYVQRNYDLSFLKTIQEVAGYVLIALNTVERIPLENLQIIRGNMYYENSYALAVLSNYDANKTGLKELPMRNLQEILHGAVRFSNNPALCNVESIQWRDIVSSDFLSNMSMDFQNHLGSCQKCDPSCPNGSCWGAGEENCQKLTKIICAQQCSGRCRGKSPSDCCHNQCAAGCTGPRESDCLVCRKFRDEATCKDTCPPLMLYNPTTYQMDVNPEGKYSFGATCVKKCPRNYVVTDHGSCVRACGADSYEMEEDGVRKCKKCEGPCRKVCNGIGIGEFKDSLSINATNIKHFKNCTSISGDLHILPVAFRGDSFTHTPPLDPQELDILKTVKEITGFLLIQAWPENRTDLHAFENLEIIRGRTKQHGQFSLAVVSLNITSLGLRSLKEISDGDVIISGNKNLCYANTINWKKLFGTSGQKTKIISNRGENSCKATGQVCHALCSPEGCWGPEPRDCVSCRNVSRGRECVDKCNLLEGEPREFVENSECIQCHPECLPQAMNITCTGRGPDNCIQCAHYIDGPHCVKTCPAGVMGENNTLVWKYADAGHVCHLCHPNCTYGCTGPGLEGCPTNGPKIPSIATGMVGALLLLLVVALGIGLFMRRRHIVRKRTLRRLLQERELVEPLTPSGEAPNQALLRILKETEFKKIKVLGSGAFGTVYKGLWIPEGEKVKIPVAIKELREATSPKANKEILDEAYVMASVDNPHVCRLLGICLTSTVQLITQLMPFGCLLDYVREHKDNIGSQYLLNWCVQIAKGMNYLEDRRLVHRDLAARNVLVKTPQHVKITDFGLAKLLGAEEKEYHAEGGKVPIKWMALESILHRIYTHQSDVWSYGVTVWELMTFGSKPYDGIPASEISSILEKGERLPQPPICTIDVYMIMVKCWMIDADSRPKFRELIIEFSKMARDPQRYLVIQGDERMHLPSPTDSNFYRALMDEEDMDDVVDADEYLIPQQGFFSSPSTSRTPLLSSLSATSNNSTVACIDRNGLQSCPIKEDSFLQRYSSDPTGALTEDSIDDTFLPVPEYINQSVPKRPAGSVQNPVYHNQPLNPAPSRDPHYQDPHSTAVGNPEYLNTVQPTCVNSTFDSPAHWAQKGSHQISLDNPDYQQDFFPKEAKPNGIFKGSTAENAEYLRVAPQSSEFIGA
# [18] = target: Follistatin-related protein 3 (Homo sapiens) (UniProt O95633); assay: compounds binding follistatin-related protein 3 – biochemical, small-molecule microarray, 635 nm fluorescence, primary screen (AID 1105); conditions: FSTL3 binding, higher = more signal;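 note: score merges emission near 667 nm and signal to noise per printed spot across three slides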
# Follistatin-related protein 3 (Homo sapiens), sequence (O95633 whole entry, looked up): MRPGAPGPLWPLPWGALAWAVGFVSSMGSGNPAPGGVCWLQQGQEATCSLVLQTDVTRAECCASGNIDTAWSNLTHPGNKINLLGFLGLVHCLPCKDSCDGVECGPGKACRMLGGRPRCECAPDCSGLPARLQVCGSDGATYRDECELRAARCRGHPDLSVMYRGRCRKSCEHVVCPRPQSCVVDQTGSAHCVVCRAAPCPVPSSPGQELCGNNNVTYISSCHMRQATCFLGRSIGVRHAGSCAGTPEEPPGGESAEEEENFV
# [19] = target: Dickkopf-related protein 1 (Homo sapiens) (UniProt O94907); assay: small molecules binding DKK1 protein – biochemical, small-molecule microarray, 635 nm fluorescence scan, primary screen (AID 1106); conditions: higher = more signal;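 note: score merges emission near 667 nm with signal to noise over three replicate slides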
# Dickkopf-related protein 1 (Homo sapiens), sequence (O94907 whole entry, looked up): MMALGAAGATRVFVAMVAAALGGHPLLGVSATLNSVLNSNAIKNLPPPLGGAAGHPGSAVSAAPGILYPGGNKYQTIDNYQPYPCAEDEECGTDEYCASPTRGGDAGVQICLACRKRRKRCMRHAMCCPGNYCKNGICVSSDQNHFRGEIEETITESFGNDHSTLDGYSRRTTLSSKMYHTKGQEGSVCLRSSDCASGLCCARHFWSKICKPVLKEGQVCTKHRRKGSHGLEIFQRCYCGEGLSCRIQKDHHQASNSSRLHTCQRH
# [20] = test system: Inhibin beta A chain (activin A); assay: small molecules binding activin A – biochemical, small-molecule microarray, 635 nm fluorescence scan, primary screen (AID 1107); conditions: INHBA, higher = more signal;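 note: mouse activin A protein probed at 4.33 µg/mL on printed slides; score merges bound-protein fluorescence near 667 nm with spot signal-to-noise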
SMILES,composite z-score [1],z-score [2],z-score [3],z-score [4],composite z-score [5],z-score [6],composite z-score [7],composite z-score [8],composite z-score [9],composite z-score [10],composite z-score [11],composite z-score [12],composite z-score [13],z-score [14],composite z-score [15],composite z-score [16],composite z-score [17],composite z-score [18],composite z-score [19],composite z-score [20]
CO[C@H]1COC(=O)CC=C[C@H](C)[C@@H](NS(=O)(=O)c2ccc(C)cc2)COC(=O)CC=C[C@@H]1C,0.855,-3.93 (inactive),-2.23 (inactive),-2.35 (inactive),-0.716,-1.11 (inactive),-0.118,0.659,0.66,-0.12,0.219,-0.257,-0.674,-2.06 (inactive),0.582,0.528,0.853,0.579,0.761,0.257
CN(C)C(=O)[C@@]1(Cc2ccccc2)N=C(c2ccc(OCCCO)cc2)O[C@H]1c1ccccc1CN=[N+]=[N-],1.56,-1.88 (inactive),-0.31 (inactive),0.477 (inactive),3.17,0.73 (inactive),0.578,0.801,0.969,0.361,1.2,1.44,1.35,0.32 (inactive),1.47,0.777,-0.194,0.732,0.0591,0.784
COc1ccc(O[C@H]2C=C[C@@H](c3ccccc3)O[C@@H]2COC(=O)CCC(C)=NOC[C@@H](C)[C@H](OCc2ccccc2)C(C)C)cc1,-0.548,0.122 (inactive),0.329 (inactive),-1.18 (inactive),-0.694,0.17 (inactive),-0.261,-0.37,-1.03,-0.219,-0.886,-0.366,-0.529,0.292 (inactive),-0.433,-0.662,-0.706,-0.629,-0.698,0.553
COC(=O)[C@@]1(Cc2ccc(F)cc2)[C@H]2c3cc(C(=O)N(C)C)n(Cc4ccc(OC)c(OC)c4)c3C[C@H]2CN1C(=O)c1ccccc1,-1.32,0.0573 (inactive),-0.636 (inactive),-0.249 (inactive),1.54,-0.31 (inactive),0.498,-0.344,-0.309,0.365,-0.236,1.08,0.43,-3.2 (inactive),0.495,-1.21,0.278,-0.32,-0.686,0.939
COC(=O)[C@H](C)NC(=O)CCC1CC(OC(=O)NCCc2ccc(F)cc2)CC2(CCCC(COC(=O)NCCc3ccc(Cl)cc3)O2)O1 (stereo not given in full),1.24,0.86 (inactive),0.812 (inactive),1.2 (inactive),2.39,0.126 (inactive),-0.0237,0.244,1.12,-0.0989,0.316,0.0144,-0.615,-0.137 (inactive),1.07,0.987,0.344,1.29,1.05,0.0063
CN1C(=O)C2C=CC(C(O)c3ccc(I)cc3)N(NC(=O)OC(C)(C)C)C2C1=O (stereo not given),0.896,0.725 (inactive),-0.424 (inactive),0.931 (inactive),3.21,-1.07 (inactive),0.0607,0.17,1.04,0.157,1.22,0.829,1.05,2.31 (inactive),0.599,1.24,0.04,0.925,-0.168,0.599
COCCCNC(=O)[C@@]1(C)c2ccccc2C(=O)N(Cc2ccc(OC(F)(F)F)cc2)[C@H]1c1ccc(CO)cc1,0.289,-0.0965 (inactive),0.203 (inactive),-0.35 (inactive),-0.0493,0.93 (inactive),0.134,-0.598,-0.519,0.146,0.655,0.506,0.973,-0.346 (inactive),-0.527,-1.3,-1.11,-0.851,-0.401,0.153
C[C@@H](c1ccccc1)N1C(=O)[C@H]2[C@H]3[C@H](O)C=CC(=O)[C@@H]3CC[C@H]2C1=O,0.595,-0.432 (inactive),-0.271 (inactive),-0.402 (inactive),-0.309,0.372 (inactive),-0.252,0.421,0.698,-0.0649,-0.0301,-0.293,-0.674,0.432 (inactive),0.373,0.606,0.54,0.699,0.557,0.25
CCCNC(=O)OC[C@H]1O[C@H](CCON=C[C@@H](OC)[C@H](C)C=CCC(=O)OC)C=C[C@@H]1Oc1ccc(OC)cc1,1.17,-1.01 (inactive),0.141 (inactive),-0.0988 (inactive),0.524,0.294 (inactive),-0.0519,0.194,-0.31,-0.136,0.638,-0.305,-0.528,-0.213 (inactive),0.463,-0.0589,0.15,0.109,0.482,0.717
NC(=O)NCC#Cc1ccc2c(c1)[C@]1(C(=O)N2)[C@H](c2ccc(O)cc2)N2[C@H](c3ccccc3)[C@H](c3ccccc3)OC(=O)[C@H]2[C@@H]1C(=O)N1CCCCCCC1,1.53,1 (inactive),-0.447 (inactive),1.24 (inactive),1.55,0.951 (inactive),1.24,1.55,1.01,0.511,1.08,1.8,1.08,0.445 (inactive),0.593,-0.018,0.356,1.28,0.408,1.4
